The full data set covers some 7,900 targets. This sample favours those with a hit. About 0.6% of all pairs of compound and target were hits.
Assays:
Assay in all cases: log2 fold change, soluble protein after heating vs DMSO (PISA); higher = thermal stabilisation; K562 cells, 10 uM, 30 min; active = over 0.2 and 3.5 SD of the protein, either way, in both replicates (recomputed)
[1] = compound: C1=CC=C(C=C1)[C@H](COC2=CC3=C(C=C2)NC(=O)N3)NC(=O)C4=CC=CN(C4=O)CC5=CC(=C(C=C5)F)F
Method in brief: (§1)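 K562 cells at 2×10^6 cells/mL were treated for 30 min with 10 μM compound, and aliquots were heated for 3 min over 48°C-58°C before pooling. Extraction used PBS with 0.5% NP-40 at 4°C, and soluble protein was the supernatant after 21,000xg for 90 min, measured by TMTpro 16plex LC-MS/MS with channel sums equalised. Thermal stability values, relative to control samples and from duplicates, are log2 fold changes.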

[2] = compound: CC1=C(SC2=C1C(=N[C@H](C3=NN=C(N32)C)CC(=O)N)C4=CC=C(C=C4)Cl)C
Method in brief: as §1

[3] = compound: CC1=C2C(=CC=C1)N=C(N(C2=O)C3=CC=CC=C3C)CN4C=NC5=C(N=CN=C54)N
Method in brief: as §1

[4] = compound: Cc1sc2c(c1C)C(c1ccc(Cl)cc1)=N[C@@H](CC(=O)OC(C)(C)C)c1nnc(C)n1-2
Method in brief: as §1

[5] = compound: c1ccc([C@@H]2C[C@H]2NC2CCNCC2)cc1
Method in brief: as §1

Measured: log2 fold change

MED22 (UniProt Q15528)
Chain of UniProt Q15528 (Q15528 whole entry, looked up): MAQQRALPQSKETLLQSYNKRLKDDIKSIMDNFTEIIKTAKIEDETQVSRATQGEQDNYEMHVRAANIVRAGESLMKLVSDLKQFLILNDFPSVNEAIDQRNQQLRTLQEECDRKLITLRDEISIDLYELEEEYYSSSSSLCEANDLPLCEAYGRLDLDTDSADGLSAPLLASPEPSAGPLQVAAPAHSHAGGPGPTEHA
inactive: [1] 0.013 | [2] 0.065 | [3] 0.013 | [4] 0.195 | [5] 0

LPCAT3 (UniProt Q6P1A2)
Chain of UniProt Q6P1A2 (Q6P1A2 whole entry, looked up): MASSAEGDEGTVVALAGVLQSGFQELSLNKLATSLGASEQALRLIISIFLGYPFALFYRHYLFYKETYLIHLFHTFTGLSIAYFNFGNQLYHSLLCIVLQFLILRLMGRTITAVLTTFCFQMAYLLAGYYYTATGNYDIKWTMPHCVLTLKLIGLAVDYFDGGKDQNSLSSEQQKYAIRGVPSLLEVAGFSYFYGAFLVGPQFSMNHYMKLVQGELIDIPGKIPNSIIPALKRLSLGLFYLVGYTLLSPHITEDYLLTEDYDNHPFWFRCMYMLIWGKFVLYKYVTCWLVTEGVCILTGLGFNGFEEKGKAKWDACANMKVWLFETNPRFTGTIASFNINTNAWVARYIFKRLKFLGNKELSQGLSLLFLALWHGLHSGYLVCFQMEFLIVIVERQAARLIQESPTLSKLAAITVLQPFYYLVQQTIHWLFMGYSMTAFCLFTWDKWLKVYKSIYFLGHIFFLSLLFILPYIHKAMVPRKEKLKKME
inactive: [1] 0.019 | [2] 0.071 | [3] -0.011 | [4] -0.093 | [5] -0.052

LMF2 (UniProt Q9BU23)
Chain of UniProt Q9BU23 (Q9BU23 whole entry, looked up): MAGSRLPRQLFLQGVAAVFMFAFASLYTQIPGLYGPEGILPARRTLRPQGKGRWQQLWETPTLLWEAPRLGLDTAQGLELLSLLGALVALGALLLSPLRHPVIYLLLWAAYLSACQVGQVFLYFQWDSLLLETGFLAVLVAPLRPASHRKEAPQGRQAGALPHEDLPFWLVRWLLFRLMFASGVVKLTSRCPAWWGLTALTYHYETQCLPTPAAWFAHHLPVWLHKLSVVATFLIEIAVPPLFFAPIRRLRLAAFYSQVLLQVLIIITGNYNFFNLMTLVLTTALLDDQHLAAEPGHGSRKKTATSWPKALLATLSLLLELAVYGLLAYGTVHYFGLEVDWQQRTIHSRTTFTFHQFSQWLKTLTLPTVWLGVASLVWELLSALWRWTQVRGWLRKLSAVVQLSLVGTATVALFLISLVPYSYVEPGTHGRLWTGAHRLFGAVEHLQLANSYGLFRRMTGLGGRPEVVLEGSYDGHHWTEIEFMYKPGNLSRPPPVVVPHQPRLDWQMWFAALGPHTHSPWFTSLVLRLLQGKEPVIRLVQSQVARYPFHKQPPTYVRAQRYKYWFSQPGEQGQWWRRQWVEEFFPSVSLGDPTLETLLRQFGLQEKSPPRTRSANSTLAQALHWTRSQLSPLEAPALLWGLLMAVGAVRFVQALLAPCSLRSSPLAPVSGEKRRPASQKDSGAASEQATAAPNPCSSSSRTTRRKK
inactive: [1] -0.001 | [2] -0.013 | [3] 0.097 | [4] -0.012 | [5] -0.053

LDAH isoform 2 (UniProt Q9H6V9)
Chain of UniProt Q9H6V9 (Q9H6V9 whole entry, looked up): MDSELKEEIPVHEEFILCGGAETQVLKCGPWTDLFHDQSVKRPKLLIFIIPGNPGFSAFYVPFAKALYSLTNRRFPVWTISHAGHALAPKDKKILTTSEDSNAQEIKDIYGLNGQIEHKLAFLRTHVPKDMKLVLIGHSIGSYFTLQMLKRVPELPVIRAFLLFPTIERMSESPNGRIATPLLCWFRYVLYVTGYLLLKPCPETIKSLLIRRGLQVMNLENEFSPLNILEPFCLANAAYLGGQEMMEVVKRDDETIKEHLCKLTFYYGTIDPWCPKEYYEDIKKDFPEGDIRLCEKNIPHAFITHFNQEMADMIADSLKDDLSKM
inactive: [1] -0.125 | [2] 0.019 | [3] 0.086 | [4] 0.174 | [5] -0.059

LTV1 (UniProt Q96GA3)
Chain of UniProt Q96GA3 (Q96GA3 whole entry, looked up): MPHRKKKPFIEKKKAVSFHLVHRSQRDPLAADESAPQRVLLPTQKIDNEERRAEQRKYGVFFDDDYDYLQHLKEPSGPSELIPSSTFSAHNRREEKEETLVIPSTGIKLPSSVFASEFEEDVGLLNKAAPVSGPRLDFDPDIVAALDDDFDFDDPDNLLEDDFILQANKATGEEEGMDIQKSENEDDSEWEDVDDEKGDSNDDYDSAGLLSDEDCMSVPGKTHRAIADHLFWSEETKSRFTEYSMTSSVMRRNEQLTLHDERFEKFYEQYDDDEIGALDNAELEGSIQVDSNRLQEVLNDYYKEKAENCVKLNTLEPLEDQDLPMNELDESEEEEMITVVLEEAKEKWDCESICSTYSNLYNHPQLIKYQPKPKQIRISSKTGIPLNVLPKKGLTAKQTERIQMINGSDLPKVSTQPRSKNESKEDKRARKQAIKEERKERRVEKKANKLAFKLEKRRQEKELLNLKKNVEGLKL
inactive: [1] -0.02 | [2] -0.137 | [3] -0.033 | [4] 0.17 | [5] 0
